# Records with an inconclusive call do not appear. Unmarked numbers belong to inactive results. The call rests on the fitted dose curve; in most records, active means well fitted inhibition curve with a large enough effect; inconclusive means small, poorly fitted or top-dose-only effect, or effect the other way; inactive means flat fitted curve, though single readings scatter.
# Target: ATP-dependent 6-phosphofructokinase (Trypanosoma brucei brucei) (UniProt O15648)
# Assay: qHTS Assay to Find Inhibitors of T. brucei phosphofructokinase: hit validation (AID 492961);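 further: luminescence reports ADP formed as PFK phosphorylates fructose-6-phosphate with ATP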
# Conditions: T. brucei PFK, ADP-Glo luminescence; series mostly up to 51.4 µM; activity change, negative = inhibition: at the top concentration
# Method in brief: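 Reaction: 0.1 M triethanolamine pH 8.0, 5 mM MgCl2, F6P 0.5 mM, ATP 0.1 mM, PFK 1.25 nM, 45 min RT. Read-out: ADP-Glo luminescence. Analysis: concentration-response fits, classed by r2 and efficacy.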
# On the % scale 0 is the no-effect control and ±100 the full control effect.
# ATP-dependent 6-phosphofructokinase (Trypanosoma brucei brucei), sequence (O15648 whole entry, looked up): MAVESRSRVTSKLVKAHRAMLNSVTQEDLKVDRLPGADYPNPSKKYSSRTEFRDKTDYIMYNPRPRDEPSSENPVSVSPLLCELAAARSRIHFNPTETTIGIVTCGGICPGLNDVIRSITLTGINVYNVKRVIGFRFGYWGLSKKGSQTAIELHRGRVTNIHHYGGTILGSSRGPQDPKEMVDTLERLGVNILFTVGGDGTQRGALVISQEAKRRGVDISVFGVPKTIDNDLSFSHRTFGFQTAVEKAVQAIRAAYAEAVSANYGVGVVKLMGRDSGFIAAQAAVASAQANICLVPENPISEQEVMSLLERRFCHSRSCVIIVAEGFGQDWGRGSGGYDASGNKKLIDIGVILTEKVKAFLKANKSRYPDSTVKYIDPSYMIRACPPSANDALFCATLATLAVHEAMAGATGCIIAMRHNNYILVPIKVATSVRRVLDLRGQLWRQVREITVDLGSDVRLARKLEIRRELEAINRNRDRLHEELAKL
row,Compound,"activity change, negative = inhibition"
1,CCCc1nc(C(C)(C)O)c(C(=O)OCc2oc(=O)oc2C)n1Cc1ccc(-c2ccccc2-c2nn[nH]n2)cc1,8.56%
2,CC(C)NCC(O)COc1ccccc1-n1cccc1 (stereo unspecified),-2.01%
3,CC(=O)Oc1cc(C(F)(F)F)ccc1C(=O)O,-8.98% [at 24.3 µM]
4,O=C1c2ccccc2C(=O)c2c1ccc(O)c2O,-18.6%
5,O=C(O)Cc1nn(Cc2ccc(Br)cc2F)c(=O)c2ccccc12,-11.2%
6,COC(=O)CC[C@H](N)C(=O)O,-3.73%
7,C/C=C/C=C/C(=O)O,14.7%
8,CN(C)C=Nc1c(I)cc(I)c(CCC(=O)O)c1I,-10.3%
9,CCCCO,12.4%
10,C=C1C(CCl)(CCl)C2(Cl)C(Cl)C(Cl)C1(Cl)C2(Cl)Cl (stereo unspecified),-0.666%
11,O=C(CCCN1CCC(C(=O)c2ccc(F)cc2)CC1)c1ccc(F)cc1,2.16%
12,OC/C=C/c1ccccc1,-2.16%
13,CC(C)C1=CC2=CC[C@@H]3[C@](C)(CCC[C@@]3(C)C(=O)O)[C@H]2CC1,-1.23%
14,CCCOC(=O)c1ccccc1O,7.82%
15,CCOC(=O)[C@@H](N)CS,15.1%
16,C=CC[N+]1([C@H]2C[C@H]3[C@@H]4CC[C@H]5C[C@H](O)[C@@H](N6CCOCC6)C[C@]5(C)[C@H]4CC[C@]3(C)[C@H]2OC(C)=O)CCCC1,4.04%
17,O=C(O)CCC/C=C\C[C@@H]1[C@@H](/C=C/[C@@H](O)COc2cccc(Cl)c2)[C@H](O)C[C@@H]1O,-18%
18,CC(C)CCC[C@@H](C)[C@H]1CC[C@H]2[C@@H]3CC[C@@H]4C[C@H](O)CC[C@]4(C)[C@H]3CC[C@]12C,14.5%

row,Compound,"activity change, negative = inhibition"
1,O=C1CCC(=O)N1CO,1.05%
2,CCOC(=O)Cc1ccc(-c2ccccc2)cc1,2%
3,CCCCCCCCCCCCCCCCOCCOCCOCCOCCOCCOCCOCCOCCOCCOCCOCCOCCOCCOCCOCCOCCOCCOCCOCCOCCO,6.99%
4,CC(=O)N=c1sc(S(N)(=O)=O)nn1C,-2.59% [at 24.3 µM]
5,COC(=O)C(CN)c1c[nH]c2ccc(OC)cc12 (stereo unspecified),0%
6,CN1c2c(nc(N)[nH]c2=O)NCC1CNc1ccc(C(=O)NC(CCC(=O)O)C(=O)O)cc1 (stereo unspecified),-11.2%
7,CNC(=O)c1c(I)c(C(=O)NCC(=O)Nc2c(I)c(C(=O)O)c(I)c(C(=O)NCCO)c2I)c(I)c(N(C)C(C)=O)c1I,4.1%
8,COc1ccc(/C=N/NC(=O)c2ccncc2)c(C(=O)O)c1OC,-4.08%
9,O=C1N=C2SCCN2C(=O)C1Cc1ccc(Cl)cc1 (stereo unspecified),3.16%
10,CC12CCC(C[N+](C)(CCC[N+](C)(C)C)C1)C2(C)C (stereo unspecified),0%
11,O=C1CCC(c2ccccc2)(C2CCN(Cc3ccccc3)CC2)C(=O)N1 (stereo unspecified),-4.14%
12,C[C@H](CCCC(C)(C)O)[C@H]1CC[C@H]2[C@@H]3CC=C4C[C@@H](O)CC[C@]4(C)[C@H]3CC[C@]12C,4.14%
13,CN1CCCC(CN2c3ccccc3Sc3ccccc32)C1 (stereo unspecified),3.37%
14,CC(CCc1ccc(O)cc1)NCC(O)c1ccc(O)cc1 (stereo unspecified),-5.11%
15,CCN(CC)CCOC(=O)c1cccnc1,-7.77%
16,CSCCC(N)C(=O)O (stereo unspecified),-4.76%
17,c1ccc2c(c1)Sc1ccccc1N2CCN1CCCC1,0%
18,CCCCCCCCCCCCCCCCCC(=O)OC[C@@H](O)[C@H]1OC[C@H](O)[C@H]1O,5.81%

# Source: PubChem BioAssay (NCATS)
